PubChem BioAssay (Tox21)
Records with an inconclusive call do not appear. The source made the active and inactive calls. The call rests on the fitted dose curve; in most records, active means well fitted cell-killing curve with a large enough effect in the repeat runs (not every such curve was filed as active); inconclusive means weak or mixed curves, or effect the other way; inactive means no such curve, though single readings can be large or run the other way.

Test: qHTS assay to identify small molecule antagonists of the farnesoid-X-receptor (FXR) signaling pathway - cell viability counter screen (AID 743221); further: nearly all actives have a fitted effect of over 50% in size
Details: FXR-bla HEK293T viability, CellTiter-Glo luminescence, 16 h; series mostly up to 62.6 µM; activity change, negative = cytotoxicity: at the top concentration
From the text: National Center for Advancing Translational Sciences [NCATS]
NIH Chemical Genomics Center [NCGC]
U.S. Environmental Protection Agency [EPA]
National Institutes of Environmental Health Sciences [NIEHS]
National Toxicology Program [NTP]
U.S. Food and Drug Administration [FDA]
The farnesoid-X-receptor (FXR), a nuclear hormone receptor, is highly expressed in liver, intestine, kidney and adrenal cortex. Natural ligands of FXR are the bile acids (Cholic acid, Chenodeoxy cholic acid etc). FXR is an important regulator of diverse metabolic pathways, including the bile acid homeostasis, lipid and glucose metabolisms. FXR regulates the expression of target genes by binding either as a monomer or as a heterodimer with the retinoid X receptor (RXR). Numerous studies have reported that FXR exerts protective function during cholestasis, diabetes, liver regeneration, and cancer. To identify compounds that inhibit FXR signaling, GeneBLAzer FXR-UAS-bla HEK 293T cell line (Invitrogen, Carlsbad, CA) containing a beta-lactamase reporter gene under the control of a UAS response element was used to screen the Tox21 10K compound library. The cytotoxicity of the Tox21 compound library against the FXR-bla cell line was tested in parallel by measuring the cell viability using CellTiter-Glo assay in the same wells.
Tox21 Assay Protocol Summary:
FXR-bla cells were dispensed at 5000 cells/5uL/well in 1536-well black wall/clear bottom plates using a Multidrop Combi (Thermo Fisher Scientific, Waltham, MA) dispenser. After the assay plates were incubated at 37 C and 5% CO2 for 5 h, 23 nL of compounds dissolved in DMSO, positive controls or DMSO only was transferred to the assay plate by a Pintool station (Kalypsys, San Diego, CA), followed by addition of 1 uL Chenodeoxycholic acid (50 uM, final concentration in the wells). The assay plates were incubated at 37C for 16 h. After 1 uL of LiveBLAzerTM B/G FRET substrate was added using a Bioraptr Flying Reagent Dispenser (FRD) workstation (Beckman Coulter, Indianapolis, IN), the plates were incubated at room temperature for 2 h, and fluorescence intensity was measured by an Envision plate reader (PerkinElmer, Shelton, CT). For cell viability readout that measures cytotoxicity, 4uL/well of CellTiter-Glo reagent was added into the assay plates using a Bioraptr FRD. After 30 min incubation at room temperature, the luminescence intensity in the plates was measured using a ViewLux plate reader (PerkinElmer).
On the % scale 0 is the no-effect control and ±100 the full control effect; potency means the concentration at half of the fitted maximal effect.

| Compound | activity change, negative = cytotoxicity | Potency |
| --- | --- | --- |
| CN(C)[C@@H]1C(=O)C(C(N)=O)=C(O)[C@@]2(O)C(=O)C3=C(O)c4c(O)cccc4C[C@H]3C[C@@H]12 | 0.329% (inactive) |  |
| CCN(CC)CCCC(C)Nc1c2ccc(Cl)cc2nc2ccc(OC)cc12 (stereo not given) |  | 26.6 µM (active) |
| CCN(C(=O)c1cc(C)cc(OC[C@H](C)Nc2ccncc2)c1)C(C)C | -0.457% (inactive) |  |
| Nc1nc2ccccc2n1Cc1ccc(F)cc1 | -20.4% (inactive) |  |
| COC(=O)C1=C(C)NC(C)=C(C(=O)OCCc2ccc(N3CCN(C(c4ccccc4)c4ccccc4)CC3)cc2)C1c1cccc([N+](=O)[O-])c1 (stereo not given) | -0.572% (inactive) |  |
| CCCCN1CCCC[C@H]1C(=O)Nc1c(C)cccc1C | -12.9% (inactive) |  |
| CCC(C)Nc1ccc(NC(C)CC)cc1 (stereo not given) |  | 35.3 µM (active) |
| CCCCCCCCCCCC(=O)NCCCN(C)C |  | 49 µM (active) |
| Cc1cc(CCN2CCN(c3nsc4ccccc34)CC2)cc2c1NC(=O)CC2(C)C |  | 38.9 µM (active) |
| OCCN(CCO)c1nc(N2CCCCC2)c2nc(N(CCO)CCO)nc(N3CCCCC3)c2n1 | -6.01% (inactive) |  |
| CC(C)(C)C(=O)OCOC(=O)[C@@H]1N2C(=O)[C@@H](NC(=O)[C@H](N)c3ccccc3)[C@H]2SC1(C)C | 0.937% (inactive) |  |
| N=C1N=C(N)c2cc3ccccc3cc21 |  | 54.9 µM (active) |
| CN(C)c1ccc(SC#N)cc1 | -9.83% (inactive) |  |
| CC1=C(/C=C/C(C)=C/C=C/C(C)=C/C=O)C(C)(C)CCC1 |  | 48.7 µM (active) |
| C[n+]1ccn(Cc2ccccc2)c1 | -8.31% (inactive) |  |
| Cc1onc(-c2ccccc2Cl)c1C(=O)N[C@@H]1C(=O)N2[C@@H]1SC(C)(C)[C@@H]2C(=O)O | 6.22% (inactive) |  |
| CC(=O)N1CCN(c2ccc(OC[C@H]3CO[C@](Cn4ccnc4)(c4ccc(Cl)cc4Cl)O3)cc2)CC1 |  | 54.9 µM (active) |
| NC(=O)CC[C@@H]1NC(=O)[C@H](Cc2ccccc2)NC(=O)[C@H](Cc2ccc(O)cc2)NC(=O)CCSSC[C@@H](C(=O)N2CCC[C@H]2C(=O)N[C@@H](CCCN=C(N)N)C(=O)NCC(N)=O)NC(=O)[C@H](CC(N)=O)NC1=O | 1.24% (inactive) |  |
| CCCCCCCCn1sc(Cl)c(Cl)c1=O |  | 9.77 µM (active) |
| Oc1cc2ccccc2c2ccccc12 |  | 9.77 µM (active) |

| Compound | activity change, negative = cytotoxicity | Potency |
| --- | --- | --- |
| N/C(=N\N=C\c1ccc(Cl)cc1)N/N=C/c1ccc(Cl)cc1 | -5.48% (inactive) |  |
| Cn1cc(C(=O)[C@@H]2CCc3nc[nH]c3C2)c2ccccc21 | -0.222% (inactive) |  |
| NC(=O)NS(=O)(=O)c1ccc(N)cc1 | 3.31% (inactive) |  |
| Nc1cc(C(F)(F)F)ccc1S | 4.44% (inactive) |  |
| CCCC(c1cc(C(C)(C)C)c(O)cc1C)c1cc(C(C)(C)C)c(O)cc1C |  | 19.7 µM (active) |
| CN(C)c1ccc(C2(c3ccc(N(C)C)cc3)OC(=O)c3cc(N(C)C)ccc32)cc1 | 0.0382% (inactive) |  |
| CCCCCCCCOC(=O)c1ccc(O)cc1 |  | inactive |
| O=C(c1ccc(F)cc1)C1CCN(CCn2c(=O)[nH]c3ccccc3c2=O)CC1 | -3.24% (inactive) |  |
| CCCCN(CCCC)C(=O)N(CCCC)CCCC | 9.6% (inactive) |  |
| Nc1ccc2cc(S(=O)(=O)O)cc(O)c2c1N=Nc1ccccc1C(F)(F)F | 3.1% (inactive) |  |
| CCN(CC)CCNC(=O)c1c(C)[nH]c(/C=C2\C(=O)Nc3ccc(F)cc32)c1C |  | 21.1 µM (active) |
| Oc1ccc(Cl)cc1Sc1cc(Cl)ccc1O |  | 48.9 µM (active) |
| CN1CCN(CCC(=O)N2c3ccccc3Sc3ccc(C(F)(F)F)cc32)CC1 |  | 33.5 µM (active) |
| Cc1cc2c(cc1C(F)(F)F)N(C(=O)Nc1ccc(Oc3cccnc3C)nc1)CC2 | -21.3% (inactive) |  |
| Cc1cc(O)c(Cl)c(C)c1Cl |  | 49 µM (active) |
| CCCCCCCCNC(C)C(O)c1ccc(SC(C)C)cc1 (stereo not given) |  | 23.7 µM (active) |
| CCCCN(CCCC)c1ccc(C(=O)c2ccccc2C(=O)O)c(O)c1 |  | 44.1 µM (active) |
| CCCC/C=C/CCCCO | 0.89% (inactive) |  |
| O=[N+]([O-])c1cc([N+](=O)[O-])c2ccc(S(=O)(=O)O)cc2c1O | 6.38% (inactive) |  |
| CC1(C)CCC(C)(C)c2cc(C(=O)Nc3ccc(C(=O)O)cc3)ccc21 | 1.74% (inactive) |  |
